Results reported in PubChem BioAssay (NCATS).
Values joined by “and” are separate entries in the source; they are usually repeats but may differ in a detail not shown here. Equal values may be shown once. Inconclusive results are not listed. A call without a number means that no potency is given here. Some compounds were tested as several samples or in several runs, with calls that do not always agree. Active and inactive are the calls of the source. The call rests on the fitted dose curve; in most records, active means well fitted curve in the direction sought with a large enough effect; inconclusive means small, poorly fitted or top-dose-only effect, or another doubt; inactive means no such curve, though single readings can be large; an effect the other way counts as inactive or inconclusive.

Legend:
[1] = target: Glutathione peroxidase 1 (Homo sapiens) (UniProt P07203); test: Primary qHTS Assay for Inhibitors of Recombinant Selenoprotein Glutathione Peroxidase 1 (GPX1) (AID 1845191); further: nearly all actives have a fitted effect of over 65% in size
Procedure, shortened: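 NADPH consumption tracked by fluorescence at 340/450 nm between t=0 and t=15 min, room temperature. Final mix: 10 nM GPX1, 100 nM glutathione reductase, 1 mM GSH, 0.5 mM NADPH, 0.5 mM cumene hydroperoxide, 0.01% BSA; 30 min compound–enzyme preincubation.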

[2] = target: Phospholipid hydroperoxide glutathione peroxidase GPX4 (Homo sapiens) (UniProt P36969); test: Primary qHTS Assay for Inhibitors of Recombinant Selenoprotein Glutathione Peroxidase 4 (GPX4) (AID 1845192); further: nearly all actives have a fitted effect of over 65% in size; further: potency means the concentration at half of the fitted maximal effect
Procedure, shortened: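 NADPH consumption followed by fluorescence at 340/450 nm, t=0 and after 15 min at room temperature. Reaction started with cumene hydroperoxide (0.5 mM final) after 30 min compound–GPX4 preincubation; final 200 nM GPX4, 100 nM GR, 1 mM GSH, 0.5 mM NADPH.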

[3] = target: Luciferin 4-monooxygenase (Photinus pyralis) (UniProt P08659); test: Primary firefly luciferase (FLuc) qHTS assay for identification of artifact compounds. (AID 1845220); further: nearly all actives have a fitted effect of over 60% in size
Procedure, shortened: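 Cell-free, 1536-well qHTS. Buffer pH 7.6 with 0.01% Tween-20 and 0.05% BSA; 10 uM D-luciferin, 10 uM ATP; 10 nM P. pyralis luciferase; luminescence after 5 min.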

[4] = Primary fluorescence-based thiol-reactive (MSTI) qHTS assay for identification of artifact compounds. (AID 1845221); further: nearly all actives have a fitted effect of over 65% in size; further: potency means the concentration at half of the fitted maximal effect
Procedure, shortened: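 Curve-fitted percent inhibition (4-parameter Hill) derived from fluorescence, Ex 525/Em 598 nm, scaled with Acetyl-MSTI and MSTI; 1 h incubation at room temperature.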

[5] = system: Nanoluciferase (engineered Oplophorus gracilirostris luciferase); test: Primary Nanoluciferase (NLuc) qHTS assay for identification of artifact compounds. (AID 1845222); further: series mostly up to about 54 µM
Procedure, shortened: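 Compounds are pinned into diluted (1:55) conditioned medium of NLuc-expressing S16 cells and held 15 min at room temperature protected from light. Nano-Glo substrate follows, and luminescence is read 5 min later.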

[6] = Primary redox qHTS assay for identification of artifact compounds. (AID 1845223)
Procedure, shortened: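 Redox-cycling detection via DTT (250 uM final) oxidation coupled to Amplex Red (25 uM)/HRP (250 mU/mL) in HBSS. 15 min preincubation plus 30 min after DTT, room temperature. Ex/Em 525/598 nm; 4-parameter Hill fit against DMSO and 10 uM DA3003.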

Phospholipid hydroperoxide glutathione peroxidase GPX4 (Homo sapiens), sequence (P36969 whole entry, looked up): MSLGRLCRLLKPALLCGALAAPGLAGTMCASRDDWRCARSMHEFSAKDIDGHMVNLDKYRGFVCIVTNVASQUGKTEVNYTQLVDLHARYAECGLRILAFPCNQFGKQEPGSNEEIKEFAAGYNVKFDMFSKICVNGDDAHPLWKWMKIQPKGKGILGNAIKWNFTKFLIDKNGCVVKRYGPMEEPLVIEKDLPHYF
Glutathione peroxidase 1 (Homo sapiens), sequence (P07203 whole entry, looked up): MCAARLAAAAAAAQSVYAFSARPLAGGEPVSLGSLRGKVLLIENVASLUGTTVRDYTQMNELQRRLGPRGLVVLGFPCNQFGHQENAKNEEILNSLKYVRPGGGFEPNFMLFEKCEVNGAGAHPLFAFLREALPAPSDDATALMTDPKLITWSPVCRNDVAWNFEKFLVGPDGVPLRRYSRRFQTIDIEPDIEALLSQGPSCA

Structure (SMILES) | Potency [1] | Potency [2] | Potency [3] | Potency [4] | Potency [5] | Potency [6]
COc1cc2c(cc1-c1c(C)noc1C)ncc1[nH]c(=O)n([C@H](C)c3ccccn3)c12 | inactive | inactive | inactive | inactive | inactive | inactive
CC(C)c1nn(-c2c(Cl)cccc2Cl)c2nc(Cc3ccc(OCCO)cc3)[nH]c(=O)c12 | inactive | inactive | inactive | inactive | inactive | inactive
NCC(=O)Nc1ccc(-n2nc(C(F)(F)F)cc2-c2ccc3c(ccc4ccccc43)c2)cc1 | inactive | inactive | inactive | inactive | – | inactive
CCOC(=O)C1=C(C)NC2=C(C(=O)CC(C)(C)C2)C1c1ccc(-c2ccccc2)cc1 (stereo not given) | inactive | inactive | inactive | inactive | – | inactive
CNc1nccc(-c2cccnc2Oc2cc(C(=O)Nc3cccc(C(F)(F)F)c3)ccc2C)n1 | inactive | inactive | inactive | inactive | inactive | inactive
Cc1ccc(NC(=O)C2(c3ccc4c(c3)OC(F)(F)O4)CC2)nc1-c1cccc(C(=O)O)c1 | inactive | inactive and 14.1 µM (active) | inactive | inactive | – | inactive
COc1ccc(C(=O)CC2(O)C(=O)Nc3c(Cl)ccc(Cl)c32)cc1 (stereo not given) | inactive | inactive | inactive | inactive | inactive | inactive
C=CC(=O)Nc1cccc(Oc2nc(Nc3ccc(N4CCN(C)CC4)cc3OC)ncc2Cl)c1 | inactive | inactive | inactive | 2.67 µM (active) | inactive | inactive
COc1cc2nccc(Oc3ccc(NC(=O)C4(C(=O)Nc5ccc(F)cc5)CC4)cc3)c2cc1OC | inactive | inactive | inactive | inactive | inactive | inactive
Cc1[nH]nc2ccc(-c3cncc(OC[C@@H](N)Cc4ccccc4)c3)cc12 | inactive | inactive | inactive | inactive | – | inactive
C1Cc2[nH]nc(-c3nn[nH]n3)c2C1 | inactive | inactive | inactive | inactive | inactive | inactive
Cc1cn2c(-c3cn[nH]c3)cnc2c(Nc2ccc(C(=O)N3CCNCC3)cc2F)n1 | inactive | inactive | inactive | inactive | inactive | inactive
Cc1cn(-c2cc(NC(=O)c3ccc(C)c(Nc4nccc(-c5cccnc5)n4)c3)cc(C(F)(F)F)c2)cn1 | inactive | inactive | inactive | inactive | inactive | inactive
C[C@]12CC[C@H](O)CC1=CCC1C2CC[C@]2(C)C(n3cnc4ccccc43)=CCC12 (stereo not given in full) | inactive | inactive | inactive | inactive | inactive | inactive
CN(C1CCc2c(c3ccccc3n2CC(=O)O)C1)S(=O)(=O)c1ccc(F)cc1 (stereo not given) | inactive | inactive | inactive | 2.67 µM (active) and 2.12 µM (active) | inactive | inactive
O=C(Nc1nc2cccc(-c3ccc(CN4CCS(=O)(=O)CC4)cc3)n2n1)C1CC1 | inactive | inactive | inactive | inactive | inactive | inactive
O=C(Nc1cn[nH]c1-c1nc2ccc(CN3CCOCC3)cc2[nH]1)NC1CC1 | inactive | inactive | inactive | inactive | – | inactive
CS(=O)(=O)N1CCN(Cc2cc3nc(-c4cccc5[nH]ncc45)nc(N4CCOCC4)c3s2)CC1 | inactive | inactive | inactive | inactive | inactive | inactive
CCCn1c(=O)c2[nH]c(-c3cnn(Cc4cccc(C(F)(F)F)c4)c3)nc2n(CC)c1=O | inactive | inactive | inactive | inactive | inactive | inactive
c1nc2nc(Nc3ccc(N4CCOCC4)cc3)nc(NC3CCCCC3)c2[nH]1 | inactive | inactive | inactive | 0.922 µM (active) | inactive | inactive
NC(=O)c1c(OCc2c(F)cc(Br)cc2F)nsc1NC(=O)NCCCCN1CCCC1 | inactive | inactive | inactive | inactive | inactive | inactive
COc1cc(OC2CCN(C)CC2)ccc1Nc1ncc2c(n1)n(C1CCCC1)c(=O)n2C | – | inactive | – | – | – | –
Cc1ccc(CN2CCNCC2)cc1NC(=O)CNc1ccc(F)c(F)c1 | inactive | inactive | inactive | – | inactive | –
CNC(=O)c1nn(C)c2c1C(C)(C)Cc1cnc(Nc3ccc(N4CCN(C)CC4)cc3)nc1-2 | inactive | inactive | inactive | – | inactive | –
CC1(C)CCC(c2ccc(Cl)cc2)=C(CN2CCN(c3ccc(C(=O)NS(=O)(=O)c4ccc(N[C@H](CCN5CCOCC5)CSc5ccccc5)c(S(=O)(=O)C(F)(F)F)c4)cc3)CC2)C1 | inactive | 10100 nM (active) | inactive | inactive | – | inactive
